# Screening results from PubChem.
# An excerpt weighted towards active compounds, which were near 19% of everything screened.
# HT1080-NT tox: qHTS for induction of synthetic lethality in tumor cells producing 2HG: qHTS for the HT-1080-NT fibrosarcoma cell line | HT-1080-NT fibrosarcoma viability, CellTiter-Glo ATP luminescence, 48 h | Potency, µM (series often up to 46.1 µM), for the others: at the top dose activity, negative = less viability, usual class: cytotoxic | 360,000 tested, 1.6% active;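 note: NT is the 2HG producing partner of a matched IDH1 knockdown line; potency is the fitted concentration of half-maximal effect; 0% = DMSO-treated cells and -100% = media-only wells without cells; nearly all actives have a fitted effect of over 55% in size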
#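 Compounds were tested in concentration-response format on HT-1080-NT cells for 48 hours at 37 degrees C. Cell viability came from CellTiter-Glo luminescence; curves were classified by r2, response magnitude and activity.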
# DT40 TDP1 CPT: qHTS for Inhibitors of human tyrosyl-DNA phosphodiesterase 1 (TDP1): qHTS in cells in presence of CPT | chicken DT40 Tdp1-/-;hTDP1 cells + 20 nM CPT, ATP luminescence, 48 h | Potency, µM (doses to about 46.2 µM), without a hit: at the highest dose activity change, negative = growth inhibition, hits mostly inhibitors | 420,000 tested, 12% active; note: potency is the fitted concentration of half-maximal effect; nearly all actives have a fitted effect of over 55% in size
#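 Chicken DT40 Tdp1-/- cells complemented with human TDP1, 400 cells/well, exposed to compounds plus 20 nM camptothecin for at least 48 h at 37 C; viability read as ATP content by CellTiter-Glo luminescence.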
# TDP1 cell noCPT: qHTS for Inhibitors of human tyrosyl-DNA phosphodiesterase 1 (TDP1): qHTS in cells in absence of CPT. DT40 Tdp1-/- hTDP1 cells, no CPT, ATP luminescence, 48 h. Potency, µM (titrated, usually from 46.2 µM), for the others: at the highest dose activity change, negative = growth inhibition, most hits filed as inhibitors. 420,000 tested, 15% active. AID 686978, 2013; note: potency is the fitted concentration of half-maximal effect; nearly all actives have a fitted effect of over 55% in size
#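 Seeded 400 DT40-hTDP1 cells/well (vehicle DMSO, no 20 nM CPT); pinned compounds; ≥48 hr at 37 °C; CellTiter-Glo luminescence as viability measure.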
# ELG1 repair inh: qHTS screen for small molecules that inhibit ELG1-dependent DNA repair in human embryonic kidney (HEK293T) cells expressing luciferase-tagged ELG1 | HEK293T ELG1-luciferase reporter, luminescence, 16 h; DNA damage induced by 5-fluorouridine | Potency, µM (titrated, usually from 46.1 µM), without a hit: at the top dose activity change, negative = inhibition, actives largely listed as inhibitors | 330,000 tested, 2.3% active | AID 504467, 2011; note: potency is the fitted concentration of half-maximal effect; nearly all actives have a fitted effect of over 55% in size
#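 5-Fluorouridine DNA damage + compound/DMSO, 2,000 cells/well, 16 h, 37 °C/5% CO2. ONE-Glo, 30 min RT, luminescence. Readout = decrease in reporter signal.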
# HT1080 IDH1KD tx: qHTS for induction of synthetic lethality in tumor cells producing 2HG: qHTS for the HT-1080-IDH1KD cell line | 360,000 tested, 2% active | HT-1080 IDH1 knockdown viability, ATP luminescence, 48 h | Potency, µM (doses to about 46.1 µM), for inactives: at the top dose activity, negative = toxicity, hits mostly cytotoxic;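 note: potency is the fitted concentration of half-maximal effect; 0% = DMSO wells and -100% = cell-free medium wells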
#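 Viability of IDH1-knockdown HT-1080 fibrosarcoma cells was assessed by CellTiter-Glo after 48 h at 37 °C with titrated compound; concentration-effect curves were classified by fit quality and response size.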
# IL1B secr inh: qHTS for Inhibitors of Inflammasome Signaling: IL-1-beta AlphaLISA Primary Screen | 360,000 tested, 4.7% active | activity change, % at 57.5 µM | THP-1 LPS/ATP IL-1B secretion, AlphaLISA, 16 h; active compounds read low; in the data active = activity change below about -50%; inconclusive = mostly about -30% to -49%
#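 THP-1 cells pretreated 1 hr with compounds (up to 57.5 uM final), then stimulated with LPS (250 ng/mL final) plus ATP (1.25 mM final); secreted IL-1B measured by AlphaLISA after 16 hr, decreased signal indicating inhibition.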
# ELG1 Luc conf: HTS assay for small molecules that inhibit ELG1-dependent DNA repair in human embryonic kidney (HEK293T) cells expressing luciferase-tagged ELG1: Hit Confirmation; AID 624248, 2012; HEK293T ELG1-luciferase levels, luminescence; cells co-treated with 5-fluorouridine; 670 tested, 68% active; shares compounds with ELG1 repair inh; Potency, µM (doses to about 46.1 µM), without a hit: at the highest dose activity change, negative = inhibition, most hits filed as inhibitors; note: potency is the fitted concentration of half-maximal effect; nearly all actives have a fitted effect of over 55% in size
# Target sequence (Q96QE3 whole entry, looked up): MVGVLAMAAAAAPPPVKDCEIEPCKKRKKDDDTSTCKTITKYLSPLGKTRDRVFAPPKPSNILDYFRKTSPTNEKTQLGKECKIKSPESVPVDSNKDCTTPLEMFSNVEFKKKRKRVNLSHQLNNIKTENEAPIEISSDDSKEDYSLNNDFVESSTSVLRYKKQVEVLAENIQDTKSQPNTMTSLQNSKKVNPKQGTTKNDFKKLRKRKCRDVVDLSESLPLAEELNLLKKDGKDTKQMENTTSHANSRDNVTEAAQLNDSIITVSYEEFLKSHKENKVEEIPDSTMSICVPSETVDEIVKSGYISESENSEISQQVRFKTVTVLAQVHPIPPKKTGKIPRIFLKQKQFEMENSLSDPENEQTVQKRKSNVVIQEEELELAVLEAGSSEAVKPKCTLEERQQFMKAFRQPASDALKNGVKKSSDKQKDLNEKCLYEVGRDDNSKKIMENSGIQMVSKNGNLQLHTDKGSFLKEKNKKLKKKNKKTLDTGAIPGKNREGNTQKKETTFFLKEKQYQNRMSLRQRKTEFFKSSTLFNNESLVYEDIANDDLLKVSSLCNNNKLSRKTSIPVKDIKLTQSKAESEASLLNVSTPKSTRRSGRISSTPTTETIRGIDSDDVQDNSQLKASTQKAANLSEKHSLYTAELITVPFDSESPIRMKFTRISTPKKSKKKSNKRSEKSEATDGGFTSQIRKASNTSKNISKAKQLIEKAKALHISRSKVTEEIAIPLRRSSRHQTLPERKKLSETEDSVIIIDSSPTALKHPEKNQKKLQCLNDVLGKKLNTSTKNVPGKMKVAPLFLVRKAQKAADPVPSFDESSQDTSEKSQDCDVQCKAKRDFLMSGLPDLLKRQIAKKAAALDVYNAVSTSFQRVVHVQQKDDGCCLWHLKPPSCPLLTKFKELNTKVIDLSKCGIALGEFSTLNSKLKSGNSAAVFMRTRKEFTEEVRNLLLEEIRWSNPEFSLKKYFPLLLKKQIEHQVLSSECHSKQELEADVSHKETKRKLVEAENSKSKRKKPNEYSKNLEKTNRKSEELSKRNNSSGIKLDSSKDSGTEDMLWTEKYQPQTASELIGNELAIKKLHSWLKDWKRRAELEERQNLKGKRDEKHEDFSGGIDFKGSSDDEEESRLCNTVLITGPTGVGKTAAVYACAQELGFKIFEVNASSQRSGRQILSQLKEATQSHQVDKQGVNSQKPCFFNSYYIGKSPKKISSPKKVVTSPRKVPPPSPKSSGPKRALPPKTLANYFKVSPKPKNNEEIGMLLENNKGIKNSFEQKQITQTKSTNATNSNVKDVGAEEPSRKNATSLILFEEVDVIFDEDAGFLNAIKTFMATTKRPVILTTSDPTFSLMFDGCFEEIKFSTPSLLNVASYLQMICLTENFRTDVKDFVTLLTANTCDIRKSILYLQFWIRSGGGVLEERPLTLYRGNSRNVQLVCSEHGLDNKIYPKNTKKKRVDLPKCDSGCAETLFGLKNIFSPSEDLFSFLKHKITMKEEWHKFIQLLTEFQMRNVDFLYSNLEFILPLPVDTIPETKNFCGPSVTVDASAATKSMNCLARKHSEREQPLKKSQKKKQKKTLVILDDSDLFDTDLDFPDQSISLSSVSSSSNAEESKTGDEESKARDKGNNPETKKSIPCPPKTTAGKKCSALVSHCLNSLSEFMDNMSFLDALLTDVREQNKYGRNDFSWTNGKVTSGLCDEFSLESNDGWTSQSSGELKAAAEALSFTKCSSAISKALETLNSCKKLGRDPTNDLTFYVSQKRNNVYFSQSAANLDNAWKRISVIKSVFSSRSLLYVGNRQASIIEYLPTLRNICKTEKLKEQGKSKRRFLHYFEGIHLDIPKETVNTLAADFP
# ELG1 MMS Luc: MMS-stimulated human ELG1 repair inhibition, confirmed; Potency, µM (top dose mostly 46.1 µM), for inactives: at the top dose activity change, negative = inhibition, hits mostly inhibitors; HEK293T luciferase-tagged ELG1 level, MMS stimulated; shares compounds with ELG1 repair inh; 670 tested, 53% active; AID 624249; note: potency is the fitted concentration of half-maximal effect; nearly all actives have a fitted effect of over 60% in size
# ELG1 5-FU: qHTS screen for small molecules that inhibit ELG1-dependent DNA repair: Hit Confirmation with 5FU Viability; shares compounds with ELG1 repair inh; cell viability with 5-FU, ELG1-dependent repair; Potency, µM (titrated, usually from 46.1 µM), for inactives: top-dose activity change, negative = viability loss, most hits filed as cytotoxic; 670 tested, under 10 active;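 note: ELG1-luc HEK293T cells cotreated with 5-fluorouridine at 10 µM final; potency is the fitted concentration of half-maximal effect; viability measured 16 h after compound addition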
# ELG1 MMS viab: qHTS screen for small molecules that inhibit ELG1-dependent DNA repair: Hit Confirmation with MMS Viability. Cell viability with MMS, ELG1-dependent DNA repair. AID 624251, 2012. 670 tested, 33% active. shares compounds with ELG1 repair inh. Potency, µM (highest dose often 46.1 µM), for inactives: top-dose activity change, negative = viability loss, most hits filed as cytotoxic;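 note: ELG1-luc HEK293T cells co-treated with 10 µM MMS; potency is the fitted concentration of half-maximal effect; viability read 16 h after compound addition; nearly all actives have a fitted effect of over 60% in size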
# Cell viab unstim: qHTS screen for small molecules that inhibit ELG1-dependent DNA repair: Hit Confirmation with Unstimulated Viability Assay; shares compounds with ELG1 repair inh; cell viability counter-screen, unstimulated, luminescence; Potency, µM (top dose mostly 45.9 µM), for inactives: at the highest dose activity change, negative = loss of viability, usual class: cytotoxic; 900 tested, 8% active;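 note: potency is the fitted concentration of half-maximal effect; compound exposure lasted 16 hours before reading; nearly all actives have a fitted effect of over 55% in size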
# Numbers without * were called inactive; ? = inconclusive; . = no result given; [ ] = remark or other dose. Unless noted, calls come from the whole dose curve; as a rule, active = well fitted curve in the direction sought with a large enough effect; inconclusive = small, poorly fitted or top-dose-only effect, or another doubt; inactive = no such curve, though single readings can be large; an effect the other way counts as inactive or inconclusive. Unless noted, % is set by controls: 0 for no effect and ±100 for the full control effect.
SMILES,HT1080-NT tox,DT40 TDP1 CPT,TDP1 cell noCPT,ELG1 repair inh,HT1080 IDH1KD tx,IL1B secr inh,others
O=C(O)c1cccnc1SC1CC(=O)N(c2cccc(C(F)(F)F)c2)C1=O (stereo not drawn),1%,-5%,-2%,6%,10%,-2,
CC(=O)c1ccc(-n2c(C)c(C(C)=O)c3cc(O)ccc32)cc1,6%,?,?,2.1µM*,-2%,42,ELG1 Luc conf=?;ELG1 MMS Luc=-1%;ELG1 5-FU=0%;ELG1 MMS viab=1%;Cell viab unstim=4%
CCOc1ccc(N2CC(C(=O)Nc3cc(OCC)c(N4CCOCC4)cc3OCC)CC2=O)cc1 (stereo not drawn),0%,-9%,-4%,-4%,5%,10,
CCN1CCN(c2ccc(Nc3ccnc4ccccc34)cc2)CC1,-43%,12µM*,5.8µM*,4.6µM*,?,-1,ELG1 Luc conf=?;ELG1 MMS Luc=18µM*;ELG1 5-FU=-8%;ELG1 MMS viab=?;Cell viab unstim=-13%
COc1cc(C(=O)NC(=S)NC(C)C)cc(OC)c1OC,3%,-26%,?,?,0%,0,
Cc1sc2ncnc(NCC3(N4CCOCC4)CCCCC3)c2c1C,-1%,21µM*,23µM*,?,-7%[9.24 µM],3,
CNC(=O)c1cc(-c2cccs2)on1,.,?,?,.,.,.,Cell viab unstim=-6%
Cc1ccc(CN2CCCC2(C)C(=O)NC(C)C)cc1 (stereo not drawn),11%,?,?,.,21%,30,
COc1ccc(/C=N/NC(=O)c2ccoc2C)cc1CN1CCN(c2ccc(F)cc2)CC1,-3%,?,15µM*,2.6µM*,0%,-14,ELG1 Luc conf=2.5µM*;ELG1 MMS Luc=-10%;ELG1 5-FU=?;ELG1 MMS viab=-1%;Cell viab unstim=?
Cc1ccc(-c2c(NCCc3ccccc3)c(=O)c2=O)cc1,4%,0%,-19%,6%,11%,18,
O=C(Nc1ccc(Cl)cc1)c1ccc2c(c1)N(Cc1ccccc1)C(=O)c1ccccc1S2(=O)=O,.,16µM*,23µM*,.,.,.,
O=C1CCC(=O)N1Cc1c(Cl)cccc1Cl,-14%,0%,-11%,0%,22%,21,
CSc1nc(N)nc(SCC(=O)CC(=O)OC(C)C)c1C#N,4%,-5%,-7%,-18%,12%,-7,
CC(=C/c1ccccc1)/C=N/n1c(-c2ccncc2)n[nH]c1=S,5%,?,16µM*,2.3µM*,13%,48,ELG1 Luc conf=2.8µM*;ELG1 MMS Luc=?;ELG1 5-FU=-2%;ELG1 MMS viab=2%;Cell viab unstim=-4%
COc1cccc(C(=O)N/N=c2\oc3c(OC)cccc3cc2C(=O)NCc2ccccc2)c1,-9%,?,-25%,4.1µM*,0%,0,ELG1 Luc conf=2.2µM*;ELG1 MMS Luc=?;ELG1 5-FU=?;ELG1 MMS viab=4%;Cell viab unstim=-13%
COc1ccc(NS(=O)(=O)c2ccc(C)c(C(=O)NCC(c3ccco3)N(C)C)c2)cc1 (stereo not drawn),3%,?,-4%,-21%,5%,-5,
Cc1ccc(CN2C(=O)c3ccccc3Sc3ccc(C(=O)NC4CCCCC4)cc32)cc1,.,-2%,-18%,.,.,.,
O=C1ON=C(c2ccc(Cl)cc2)/C1=C/c1ccc(O)cc1,?,7.3µM*,12µM*,?,?,-102*,
CCN(CC)C(=O)Cn1c(=O)n(CC2CCC(C(=O)NC)CC2)c(=O)c2sccc21 (stereo not drawn),.,-14%,-14%,.,.,.,
COC(=O)C1C(=O)C=C(N2CCOCC2)CC1(C)C (stereo not drawn),10%,4%,-2%,4.1µM*,7%,-10,ELG1 Luc conf=25%;ELG1 MMS Luc=32%;ELG1 5-FU=-1%;ELG1 MMS viab=-1%;Cell viab unstim=-1%
COc1cccc(NC(=O)CSc2nc(O)c(C)c(=O)n2-c2ccc(C)cc2)c1,2%,-25%,-15%,14%,8%,?,
COc1ccc(OC)c(NC(=O)c2ccc3c(=O)n(CCc4ccccc4)c(=S)[nH]c3c2)c1,1%,?,?,1.5µM*,-12%,24,ELG1 Luc conf=?;ELG1 MMS Luc=0.56µM*;ELG1 5-FU=-11%;ELG1 MMS viab=0.63µM*;Cell viab unstim=?
